Screening data from PubChem BioAssay.
Shiga toxin inh – A qHTS for Small Molecule Inhibitors of Shiga Toxin; Vero cells, Shiga toxin protein synthesis inhibition reporter; inhibition, % at 38.7 µM; hit rate 9.2% among 290,000; AID 2315, 2010; in the data active = inhibition mostly above about 28%, no sharp cut-off; inactive = mostly below about 43%; also: 0% is about no effect
HCV inh – qHTS Assay for Inhibitors of Hepatitis C Virus (HCV). Huh7.5.1 HCVcc-Cre infection, luciferase reporter, 44 h. Potency, µM (highest dose often 41.8 µM), for inactives: at the top dose activity change, negative = inhibition, most hits filed as inhibitors. hit rate 3.4% among 340,000; also: potency is read from the fitted curve at half-maximal effect; % is scaled to controls: 0 for no effect and ±100 for the full control effect
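Compounds are dispensed onto cells plated 4 h earlier at 1,000 per well, with HCVcc-Cre virus (about 0.5 moi) added next. Following 44 h of culture, luminescent signal is measured for 15 sec after 15 min with substrate at room temperature.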
HCMV antiviral – qHTS Assay for inhibitors of the human cytomegalovirus (HCMV). HFF cells, HCMV-luciferase reporter, 72 h; stronger effect = lower value. activity change, negative = inhibition, % at 57.5 µM. hit rate 4.5% among 410,000; in the data active = activity change below about -60%; inconclusive = no clear call, values can overlap the other calls; inactive = above about -39%; also: % is scaled to controls: 0 for no effect and ±100 for the full control effect
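Human foreskin fibroblasts infected with luciferase-reporter HCMV at MOI 1 PFU/cell, compounds at two doses. Luciferase measured 72 h post infection; normalized to buffer-only basal and Salinomycin (10uM) controls.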
CHX counter – Cycloheximide Counterscreen for Small Molecule Inhibitors of Shiga Toxin; cell reporter, cycloheximide protein synthesis inhibition counterscreen; max response, %; hit rate 12% among 300,000; AID 2314, 2010; in the data active = max response mostly above about 13%, no sharp cut-off; inactive = mostly below about 14%; also: read at 38.3 µM for the half of the compounds with a filed dose; 0% is about no effect
Pf growth 96h – Primary qHTS for delayed death inhibitors of the malarial parasite plastid, 96 hour incubation; Potency, µM (titrated, usually from 28.7 µM), for inactives: top-dose activity change, negative = inhibition, usual class: inhibitors; P. falciparum luciferase reporter growth, 96 h; hit rate 6.9% among 320,000; AID 504834, 2011; also: potency is read from the fitted curve at half-maximal effect; % is scaled to controls: 0 for no effect and ±100 for the full control effect
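P. falciparum expressing integrated firefly luciferase, in erythrocytes at 2% hematocrit, 0.05% parasitemia, incubated with compounds 96 h at 37 C, 5% CO2. Growth inhibition read as loss of luminescence; two-generation exposure targets delayed-death apicoplast inhibitors.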
Pf growth 48h – Primary qHTS for delayed death inhibitors of the malarial parasite plastid, 48 hour incubation; P. falciparum luciferase growth in erythrocytes, 48 h; hit rate 5.9% among 310,000; Potency, µM (series often up to 28.7 µM), without a hit: at the top dose activity change, negative = inhibition, actives largely listed as inhibitors; also: potency is read from the fitted curve at half-maximal effect; % is scaled to controls: 0 for no effect and ±100 for the full control effect
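In quantitative HTS format, infected erythrocytes bearing luciferase-reporter parasites were treated for a single generation at 37 C. Luminescence after adding detection reagent served as the growth measure.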
Active calls of the source: *. Only some compounds are listed: those with a hit (about 21% of all), similar ones and a draw of the others. Unless noted, calls follow the shape of the dose curve; as a rule, active = well fitted inhibition curve with a large enough effect; inconclusive = small, poorly fitted or top-dose-only effect, or another doubt; inactive = no such curve, though single readings can be large or run the other way.

`O=C(NNC(=O)c1ccccc1O)c1ccc(S(=O)(=O)Nc2ccccc2F)cc1` gave HCV inh 16µM*, HCMV antiviral -4, Pf growth 96h -8% and Pf growth 48h inconclusive.
O=C(NC(=S)Nc1ccccc1)c1ccc(Br)o1 was read as Shiga toxin inh 79*, HCV inh -9%, HCMV antiviral -23, CHX counter 36*, Pf growth 96h 119% and Pf growth 48h 89%.
For CCn1c(NCc2cc(OC)ccc2OC)nc2ccccc21 the results were Shiga toxin inh 69*, HCV inh inconclusive, HCMV antiviral 26, CHX counter 30*, Pf growth 96h -19% and Pf growth 48h inconclusive.
CCCCOc1ccc(CSCCNC(=S)Nc2ccccc2)cc1 was read as Shiga toxin inh 18, HCV inh inconclusive, HCMV antiviral inconclusive, CHX counter -3, Pf growth 96h 87% and Pf growth 48h inconclusive.
COc1cccc(-c2ccc(NC(=O)C3CCCN(Cc4cnn(C(C)C)c4)C3)cc2)c1 (centres undefined) was read as Shiga toxin inh -6, HCV inh 11µM*, HCMV antiviral -108*, CHX counter -3, Pf growth 96h 11% and Pf growth 48h inconclusive.
COC(=O)Cc1ccc(NC(=O)c2cccs2)cc1 was read as Shiga toxin inh 82*, HCV inh -8%, HCMV antiviral 44, CHX counter 49*, Pf growth 96h 41% and Pf growth 48h 94%.
`C=CCSc1ncccc1C(=O)NCc1ccccc1` gave Shiga toxin inh -9, HCMV antiviral 68, CHX counter -2, Pf growth 96h 12µM* and Pf growth 48h 18%.
Screening O=C(c1ccc2c(c1)N(Cc1ccccc1)C(=O)c1ccccc1S2(=O)=O)N1CCc2ccccc21 returned HCMV antiviral 39.
Screening O=C(Nc1nc(-c2cccs2)cs1)c1ccc(S(=O)(=O)N2CCCC2)cc1 returned Shiga toxin inh 3, HCV inh inconclusive, HCMV antiviral -90*, CHX counter -6, Pf growth 96h -12% and Pf growth 48h inconclusive.
`O=C(Nc1ccccc1F)c1cnc(N2CCCCC2)c2ccccc12` gave HCMV antiviral 6.
Cc1nc2ccccn2c1CN(C)C(=O)C1CCC(=O)N(Cc2cccc(F)c2)C1 (centres undefined) was read as Shiga toxin inh 3, HCV inh 14%, HCMV antiviral -39, CHX counter -3, Pf growth 96h inconclusive and Pf growth 48h -10%.
Cc1n(C)c2cc(Cl)ccc2[n+]1Cc1ccccc1 was read as Shiga toxin inh -20, HCV inh 3%, HCMV antiviral -60*, CHX counter -2, Pf growth 96h 22% and Pf growth 48h 2.9µM*.
O=C(Nc1cccc(/C=C/c2ccccn2)c1)c1ccc(-n2cncn2)c([N+](=O)[O-])c1 was read as HCV inh inconclusive, HCMV antiviral -23, Pf growth 96h 4.7µM* and Pf growth 48h 5.2µM*.
Screening CCCn1nc(C(=O)NNC(=O)c2ccc(C)c(C)c2)c2ccccc2c1=O returned HCV inh 13% and HCMV antiviral -17.
Screening O=C(NCc1ccccc1)c1ccc(-c2ccccc2F)o1 returned Shiga toxin inh 41*, HCV inh 5%, HCMV antiviral 127, CHX counter 52*, Pf growth 96h -2% and Pf growth 48h 62%.
`COC(=O)c1cc(OC)c(OC)cc1NCC(=O)Nc1ccc(C)cc1` gave Shiga toxin inh 13, HCV inh 2%, HCMV antiviral -8, CHX counter 0, Pf growth 96h 9% and Pf growth 48h -10%.
Screening O=C(CCn1c(=O)c2cccn2c2cccnc21)NCc1cccc(Br)c1 returned HCMV antiviral -61*.
COC(=O)c1ccc(N2CCN(C)CC2)c([N+](=O)[O-])c1 was read as Shiga toxin inh 33, HCV inh 0%, HCMV antiviral -31, CHX counter -2, Pf growth 96h 20% and Pf growth 48h 64%.
Clc1ccc2ncnc(NCc3ccc4c(c3)OCO4)c2c1 was read as Shiga toxin inh -30 and CHX counter -2.
Screening O=C(N/N=C/C1=C(N2CCOCC2)C(=C\c2ccccc2)/CC1)Nc1ccccc1 returned Shiga toxin inh -4, HCV inh inconclusive, HCMV antiviral -71*, CHX counter -2, Pf growth 96h 42% and Pf growth 48h 3%.
`COc1ccc2[nH]c3c(c2c1)CCN1C(=O)C(CC(=O)NCCc2ccccn2)C[C@H](C(=O)N2CCCCC2)[C@@]31CCc1ccccc1` (some centres undefined) gave HCV inh 7.9µM* and HCMV antiviral -7.
`COc1ccccc1CCNCc1cc2c(cc1[N+](=O)[O-])OCO2` gave Shiga toxin inh -7, HCV inh -10%, HCMV antiviral -32, CHX counter -4, Pf growth 96h 31% and Pf growth 48h 4%.
Screening Cc1noc(C(=O)Nc2cccc(O)c2)c1Cl returned Shiga toxin inh 76*, HCV inh 7%, HCMV antiviral 0, CHX counter 43*, Pf growth 96h 103% and Pf growth 48h 79%.
`CN(C)c1ccc(C(CNC(=O)c2ccc(C(C)(C)C)cc2)N2CCOCC2)cc1` (centres undefined) gave HCMV antiviral -23.
Screening CCOC(=O)c1c(C2CCN(C(=O)OCC)CC2)nc2ccccn12 returned Shiga toxin inh 4, HCV inh -18%, HCMV antiviral -39, CHX counter -7 and Pf growth 96h 5.2µM*.
COc1cc(CNCCCN2CCOCC2)ccc1OCC(=O)Nc1cccc(C(F)(F)F)c1 was read as Shiga toxin inh -20, HCV inh 10µM*, HCMV antiviral 43, CHX counter 0, Pf growth 96h inconclusive and Pf growth 48h 1.9µM*.
`CC(=O)NCCC(=O)N1CCc2c([nH]c3ccccc23)C1c1cccc(C)c1` (centres undefined) gave Shiga toxin inh 38, HCV inh 4%, HCMV antiviral 89, CHX counter 19*, Pf growth 96h inconclusive and Pf growth 48h 72%.
